# Results: PubChem BioAssay AID999 (SRMLSC, 2007)
# Activity calls are given as the source filed them.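 How the source made its calls: active means viability at or below 21.59%, 3 SD under the median of tested compounds; inactive means the rest.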
# Assay: growth suppression of PTEN-null HCT116 cells, cell-based, validation, diverse DP compound set (AID 999);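 further: 100% = median luminescence of untreated cell control wells and 0% = no signal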
# Conditions: CellTiter-Glo, 60 h, at 10 µM, stronger effect = lower value
row,SMILES,viability
1,NS(=O)(=O)c1cc(C(=O)O)c(NCc2ccco2)cc1Cl,104% (inactive)
2,COc1ccc(C2CNC(=O)C2)cc1OC1CCCC1 (stereo not drawn),96.5% (inactive)
3,O=C1OC2(c3ccc(O)cc3Oc3cc(O)ccc32)c2ccccc21,96% (inactive)
4,CCOC(=O)c1ncn2c1CN(C)C(=O)c1cc(F)ccc1-2,95.3% (inactive)
5,C[C@H](CS)C(=O)N1CCC[C@H]1C(=O)O,93.9% (inactive)
6,O=C1OC(c2cc(I)c(O)c(I)c2)(c2cc(I)c(O)c(I)c2)c2ccccc21,93.5% (inactive)
7,CC1(C)OC2CC(=O)OCC23C1CC(=O)C1(C)C3CC[C@@]2(C)[C@H](c3ccoc3)OC(=O)C3OC312 (stereo partly drawn),97.3% (inactive)
8,Cc1c2oc3c(C)ccc(C(=O)N[C@@H]4C(=O)N[C@H](C(C)C)C(=O)N5CCC[C@H]5C(=O)N(C)CC(=O)N(C)[C@@H](C(C)C)C(=O)O[C@@H]4C)c3nc-2c(C(=O)N[C@@H]2C(=O)N[C@H](C(C)C)C(=O)N3CCC[C@H]3C(=O)N(C)CC(=O)N(C)[C@@H](C(C)C)C(=O)O[C@@H]2C)c(N)c1=O,43.2% (inactive)
9,COc1ccc(CC(N)C(=O)N[C@H]2[C@@H](O)[C@H](n3cnc4c(N(C)C)ncnc43)O[C@@H]2CO)cc1 (stereo partly drawn),5.97% (active)
10,O=C(O)c1cc([N+](=O)[O-])ccc1NCCCc1ccccc1,94.2% (inactive)
11,CC[n+]1c(-c2ccccc2)c2cc(N)ccc2c2ccc(N)cc21,20.1% (active)
12,CC(C)NCC(O)COc1cccc2ccccc12 (stereo not drawn),89.1% (inactive)
13,C=C(C)C1CC=C(C)C(O)C1 (stereo not drawn),89.2% (inactive)
